Reference: PubChem BioAssay (NCI)
“And” between values parts separate entries of the source, which are not always exact repeats. Equal values may be shown once. Compounds without any hit were thinned out: in the full panel of roughly 83,000, 20% have a hit.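 96-well plates, one dose, 48 hours. Percent growth reported; active if below 10.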 A number with no mark means an inactive call. The source made the active and inactive calls.

Test system: HL-60(TB) leukemia
Assay: NCI-60 one-dose screen, 48 h (100 = growth as untreated, 0 = no growth, -100 = all killed)
Conditions: 10 µM unless noted

Row | Compound | growth
1 | CN(C)C/C=C/C(=O)Nc1cc2c(Nc3ccc(F)c(Cl)c3)ncnc2cc1O[C@H]1CCOC1 | -44.7% (active)
2 | CCOC(=O)c1cc2c(=O)oc3ccccc3c2oc1=O | 106%
3 | CCN(CC)c1ccc(NC(C(=O)c2ccccc2)c2ccccc2)cc1 (centres undefined) | 65.5%
4 | CCCCOC1NC(=O)NC(=O)C1(F)C(=O)OCC (centres undefined) | 63.5%
5 | COC(=O)CNC(=O)[C@H](Cc1ccccc1)NCc1ccncc1 | 88.6%
6 | C[n+]1c(/C=C/c2c[nH]c3ccccc23)ccc2ccccc21 | 73.9%
7 | CCN(CC)c1ccc2c(c1)Oc1nc(N)c(C#N)c(N)c1C2Sc1ccc(SC)cc1 (centres undefined) | -31.7% (active)
8 | COc1ccc2c(c1)CC[C@H](O)/C2=C/c1cc(OC)c(OC)c(OC)c1 | -20.2% (active)
9 | Cc1cc(=O)n(Nc2ccccc2)c(O)c1C#N | 90.3%
10 | CSc1nc(N)c(CNC(C)c2ccccc2)c(=O)n1C (centres undefined) | 81.1%
11 | NC(=O)c1ccc[n+]([C@@H]2O[C@H](COP(=O)([O-])OP(=O)(O)OC[C@H]3O[C@@H](n4cnc5c(N)ncnc54)[C@H](O)[C@@H]3O)[C@@H](O)[C@H]2O)c1 | 109%
12 | O=c1sc2ncnc3ncn1c32 | 85.1%
13 | Nc1[nH][nH]c(=O)c1N=Nc1ccccc1 | 98.6% and 102%
14 | COc1cccc2c1C(=O)c1c(O)c3c(c(O)c1C2=O)C[C@@](O)(C(=O)CO)C[C@@H]3OC1CC(OC(C)=O)C(OC(C)=O)C(C)O1 (some centres undefined) | -40% (active)
